# Screening data as filed in PubChem.
# Ec RNAP inh: E. coli RNAP inhibitors, biochemical; E. coli RNA polymerase, fluorescence transcription assay; 62,000 tested, 0.2% active; AID 559, 2006; inhibition, %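 (tested at 10 µM)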; in the data active = inhibition above about 20%;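 also: 0% = enzyme without compound and 100% = no enzyme blank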
# HePTP inh: inhibitors of human HePTP phosphatase, primary screen, biochemical, absorbance, leukemia target | inhibition, % at 20 µM | Tyrosine-protein phosphatase non-receptor type 7 (Homo sapiens), P35236 | recombinant HePTP phosphatase activity, OD absorbance | 110,000 tested, 0.64% active; in the data active = inhibition above about 50%;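 also: plate controls were vehicle for no effect and reference inhibitor for full effect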
# TNAP act DEA: human TNAP enzyme activators, primary screen, biochemical, luminescent, intermediate phosphate acceptor level. Alkaline phosphatase, tissue-nonspecific isozyme (Homo sapiens), P05186. purified TNAP, CDP-star luminescence, 100 mM DEA, 30 min; active compounds read high; scale: 0 levamisole-inhibited, 1 vehicle-only enzyme. activation factor at 20 µM. 64,000 tested, under 10 active;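 active = activation factor of at least 2 at 20 µM, relative to controls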
# Hsp90 block: tumor Hsp90 inhibitors, primary screen, cell lysate, fluorescence polarization, NCI-N417 lysate. Heat shock protein HSP 90-alpha (Homo sapiens), P07900. Cy3B-geldanamycin FP displacement. inhibition, % at 30 µM. 64,000 tested, 0.35% active;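 active = inhibition above 50%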;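 also: 0% = tracer plus lysate wells and 100% = tracer alone without lysate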
# Her2 expr inh: inhibitors of Her2 protein expression, primary screen, SKBR-3 cells, AlphaScreen, 66K library; Receptor tyrosine-protein kinase erbB-2 (Homo sapiens), P04626; SKBR-3 HER2 protein level, 18-24 h; active compounds read low; HER2 level % of control, % at 10 µM; 65,000 tested, 0.69% active;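 active = HER2 level under 5% of the carrier-only control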;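 also: 100% = DMSO carrier and 0% = 500 nM PU-H71 HSP90 inhibitor; lower value means stronger loss of Her2 protein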
# MT1-MMP txn act: MT1-MMP promoter reporter activation – cell-based, luciferase luminescence, primary screen | activation factor at 10 µM | HT1080 MT1-MMP promoter luciferase reporter, overnight; active compounds read high | 86,000 tested, 0.16% active;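 active = activation factor of at least 2 for MT1-MMP transcription at 10 µM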
# * hit, by the source's call; . = no result given. Most compounds without a hit are left out; they make up all but 1.1% or so of the library.
SMILES,Ec RNAP inh,HePTP inh,TNAP act DEA,Hsp90 block,Her2 expr inh,MT1-MMP txn act
Cc1cc(C)c2nc3s/c(=C\c4ccc(Br)cc4)c(=O)n3c2c1,.,7.4,.,.,.,.
CCOc1ccccc1N1CCN(Cc2ccc(OC)c(OC)c2)CC1,3.0,7.9,0.9,-3.2,-19.9*,1.2
Cc1cc(Nc2ccc(Cl)cc2)nc(-n2nc(C)cc2C)n1,.,5.7,.,.,.,.
c1ccc(-c2csc3ncn4nnnc4c23)cc1,6.0,7.7,1,-1.9,82.9,1.1
COc1ccc(C2CC(=O)C3=C(C2)Nc2ccccc2NC3c2ccc(F)c(F)c2)cc1OC (stereo unspecified),.,5.5,.,.,.,.
O=c1oc2cc(O)c([N+](=O)[O-])cc2cc1-c1csc(-c2cc3ccccc3oc2=O)n1,.,83.9*,.,.,.,.
CC(NC(=O)C(NC(=O)OCc1ccccc1)C(C)C)C(=O)OCc1ccc([N+](=O)[O-])cc1 (stereo unspecified),.,-12.3,.,.,.,.
S=C(NCCC(c1ccccc1)c1ccccc1)Nc1ccc(Cl)cc1Cl,.,0.6,.,.,.,.
COc1cc(C(=O)Nc2cc(Cl)ccc2C)cc(OC)c1OC,.,0.1,.,.,.,.
CC(=O)Nc1ccc2c(c1)C1C=CCC1C(C(=O)O)N2 (stereo unspecified),.,80.5*,.,.,.,.
OCCN(CCO)c1nc(N2CCCCC2)c2nc(N(CCO)CCO)nc(N3CCCCC3)c2n1,7.6,-5.8,1.4,61.3*,121.1,1.1
CC(=O)c1cccc(NC(=O)COc2ccccc2C(C)(C)C)c1,.,-3.1,.,.,.,.
CCOc1ccc(NC(=O)Cn2nnc(-c3ccccc3NC(=O)C3CC3)n2)cc1,23.7*,-1.5,0.8,-2.1,59.6,1.2
Cc1cccc(OCC(=O)NCCc2ccccc2)c1,.,0.4,.,.,.,.
COc1ccc(N2C(=O)NC(=O)/C(=C\c3cccc(OC)c3OC)C2=O)cc1,.,15.3,.,.,.,.
CC1=NN(c2cccc(C(=O)O)c2)C(=O)/C1=C\c1ccc(-c2ccc(Cl)c(C(=O)O)c2)o1,.,100.6*,.,.,.,.
CC(=O)Nc1ccc(C(=O)N(C)c2ccccc2)cc1,.,.,.,.,.,1
Cc1cc(Cl)cc2c1NC(=O)[C@]21[C@@H]2C(=O)N(Cc3ccccc3)C(=O)[C@@H]2[C@@H]2CCCN21,33.2*,-0.1,0.9,-12.9,97.2,1
C=COCCNC(=O)C(=O)Nc1cccc(C)c1C,.,-0.8,.,.,.,.
COc1cc(C=C2C(=O)NC(=S)NC2=O)ccc1OCc1ccc(C(=O)O)cc1,.,-15.6,.,.,.,.
COc1ccccc1OCC(=O)NCc1cccnc1,.,-9.4,.,.,.,.
N#Cc1c(/N=C/c2cccs2)sc2c1CCC2,1.6,-1.1,0.9,-4.8,72.5,1.4
O=C(CCCNS(=O)(=O)c1cccc2nsnc12)NCc1ccc(F)cc1,28.3*,3.8,1,-0.6,74.7,1.2
CC(=O)Nc1ccc(NS(=O)(=O)c2c(C)cc(C)cc2C)cc1,.,100.6*,.,.,.,.
CC(C)(C)C1CCc2c(sc(NC(=O)c3ccccc3)c2C(N)=O)C1 (stereo unspecified),.,1.3,.,.,.,.
SMILES,Ec RNAP inh,HePTP inh,TNAP act DEA,Hsp90 block,Her2 expr inh,MT1-MMP txn act
CN1CCN(CC(=O)N2CCn3c4c(c5cc(C6CCCCC6)ccc53)CCCC42)CC1 (stereo unspecified),9.9,-1.3,1,1.0,-15.7*,.
O=C1NC(=S)NC(=O)C1=Cc1cc(Cl)c(OCc2ccc(C(=O)O)cc2)c(Cl)c1,.,103.6*,.,.,.,.
O=C1c2ccccc2C(=O)N1CCOc1ccccc1,.,.,.,.,.,2.1*
CCOc1ccccc1NC(=O)CN(c1ccc(C)c(Cl)c1)S(C)(=O)=O,.,-10.0,.,.,.,.
COc1ccc2c(c1)OCC/C2=N\OC(=O)c1ccccc1OC,.,8.8,.,.,.,.
CCOc1cc(C=C2C(=O)NC(=O)NC2=O)ccc1OS(=O)(=O)c1ccc(C)cc1,.,5.7,.,.,.,.
O=[N+]([O-])c1cccc(S(=O)(=O)NCc2ccncc2)c1,.,103.4*,.,.,.,.
O=C(c1ccc(Br)o1)N1CCN(c2ccc([N+](=O)[O-])cc2)CC1,.,102.7*,.,.,.,.
COc1c(Br)cc(/C=C2\SC(=S)NC2=O)cc1Br,.,103.2*,.,.,.,.
O=C(Nc1ccccc1Cl)c1ccc(CN2CCc3ccccc3C2)cc1,.,-11.4,.,.,.,.
